What all share (conditions): concentration: 10 µM; 24 h
Assay [1] deals with HCC1569. The assay is described as follows: cell number relative to DMSO (% of DMSO); higher = more cells (less growth inhibition / toxicity). In short, it runs like this:
(§1)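 Six fields per well were imaged at ×10 after the cells were fixed in 3.7% formaldehyde and stained with a rabbit anti-H1.0 antibody, an AlexaFluor 647 secondary and DAPI. The HCC1569 and TDF cells had been plated at 800 per well in 384-well plates (RPMI, 10% FBS) and treated in triplicate with compounds at 10 µM for 24 h at 37 °C. The values are the median of replicates of H1.0 nuclear intensity or cell number, as percent of the plate control. Smoothing for positional effects was applied to HCC1569 data.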

The subject of assay [2] is TDF. Described as above. The essentials:
as §1

In assay [3] the test system is TDF. The assay is described as follows: H1.0 immunofluorescence intensity relative to DMSO (% of DMSO); higher = stronger H1.0 induction, active = 120 or more. The essentials: as §1
The test system of assay [4] is HCC1569. Nature of the assay: H1.0 immunofluorescence intensity relative to DMSO (% of DMSO); higher = stronger H1.0 induction, active = 140 or more. In short, it runs like this: as §1
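Throughout, for H1.0 immunofluorescence intensity relative to DMSO: TDF is a line of transformed human dermal fibroblasts of mesenchymal origin.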
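Throughout, for cell number relative to DMSO: TDF denotes transformed human dermal fibroblasts of mesenchymal origin.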

Consider `CC1OC(=O)C2CC3CCCCC3C(C=CC3CCCC(C)N3C)C12` (single isomer, unassigned; (+)) [(+)-Himbacine], for which the cell number was 102 in the assay on HCC1569 [1] and 112 with TDF [2]. Moreover, the H1.0 immunofluorescence intensity in the assay with TDF [3] is 91 (inactive); with HCC1569 [4] it was 109 (inactive).
Taken in the same sequence, the figures for `CCCn1c(=O)c2[nH]c(C3CCCC3)nc2n(CCCOC(=O)c2ccc(S(=O)(=O)F)cc2)c1=O` were 99.7, 110, 90.1 (inactive) and 77.2 (inactive).
Taken in the same sequence, the figures for `COc1ccccc1CN[C@H]1C2CCN(CC2)[C@H]1C(c1ccccc1)c1ccccc1` were 95.3, 97.3, 105 (inactive) and 125 (inactive).
Regarding `CC12CCC3C(CCC4(O)CC(O)CCC34C=O)C1(O)CCC2C1=CC(=O)OC1` (stereo not drawn) [Strophantidin], the values for the cell number with HCC1569 [1] and in the assay with TDF [2] were 67 and 56.2, respectively. The values for the H1.0 immunofluorescence intensity in the assay on TDF [3] and in the assay with HCC1569 [4] were 123 (active) and 115 (inactive), respectively.
For `C[N+]1(C)C2CCC1CC(OC(=O)c1c[nH]c3ccccc13)C2.[I-]` (stereo not drawn) [3-Tropanylindole-3-carboxylate methiodide] the same measures were 100, 106, 95.5 (inactive) and 114 (inactive).
Regarding `CC(C)CC(NP(=O)([O-])OC1OC(C)C(O)C(O)C1O)C(=O)NC(Cc1c[nH]c2ccccc12)C(=O)[O-].[Na+].[Na+]` (stereo not drawn) [Phosphoramidon disodium], the cell number in the assay on HCC1569 [1] was 99.6; with TDF [2] it was 110. The H1.0 immunofluorescence intensity was 90.6 (inactive) in the assay with TDF [3] and 102 (inactive) in the assay with HCC1569 [4].
On to `CCC(C(=O)O)C1CCC(C)C(C(C)C(O)C(C)C(=O)C(CC)C2OC3(C=CC(O)C4(CCC(C)(C5CCC(O)(CC)C(C)O5)O4)O3)C(C)CC2C)O1` (stereo not drawn) [Salinomycin], for which the cell number turned out to be 87.1 in the assay on HCC1569 [1] and 87.7 in the assay with TDF [2]. In addition, the H1.0 immunofluorescence intensity is 111 (inactive) in the assay with TDF [3] and 110 (inactive) with HCC1569 [4].

Values taken from the supplement of paper PMC7156485.
